Read-out in assay [1]: Thrombomodulin, THBD (gene 7056)
Kind of assay: BSK_CASM3C_Thrombomodulin: BioMAP Diversity Plus: CASM3C Assay for Thrombomodulin Biomarker Activity (AID 2283051).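 Also: thrombomodulin protein level measured by ELISA 24 h after dosing.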 The conditions noted are these: primary human coronary artery smooth muscle cells; actives raise or lower the signal.

Read-out in assay [2]: Tissue Factor, F3 (gene 2152)
Kind of assay: BSK_CASM3C_TissueFactor: BioMAP Diversity Plus: CASM3C Assay for Tissue Factor Biomarker Activity (AID 2283052).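 Also: cell surface tissue factor protein level read by ELISA.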 The conditions noted are these: primary human coronary artery smooth muscle cells; actives raise or lower the signal.

Read-out in assay [3]: Interferon-gamma inducible Protein 10 (IP10), CXCL10 (gene 3627)
Kind of assay: BSK_hDFCGF_IP10: BioMAP Diversity Plus: hDFCGF Assay for Interferon-gamma inducible Protein 10 (IP10) Biomarker Activity (AID 2283053). Conditions: primary human foreskin fibroblasts; actives raise or lower the signal. The procedure, abridged:
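ELISA read-out of IP-10 (CXCL10) from primary human skin fibroblasts, 24 h after compound addition. Gain or loss of signal versus DMSO baseline, bidirectional curve fitting.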

Read-out in assay [4]: Urokinase-type plasminogen activator receptor (uPAR), PLAUR (gene 5329)
Kind of assay: BSK_CASM3C_uPAR: BioMAP Diversity Plus: CASM3C Assay for Urokinase-type plasminogen activator receptor (uPAR) Biomarker Activity (AID 2283054).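 Also: cell-surface uPAR protein level quantified by ELISA.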 Conditions: primary human coronary artery smooth muscle cells; actives raise or lower the signal.

Read-out in assay [5]: Vascular cell adhesion molecule 1 (VCAM1), VCAM1 (gene 7412)
Kind of assay: BSK_CASM3C_VCAM1: BioMAP Diversity Plus: CASM3C Assay for Vascular cell adhesion molecule 1 (VCAM1) Biomarker Activity (AID 2283055).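 Also: VCAM-1 protein level quantified by ELISA on the cells.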 The conditions noted are these: primary human coronary artery smooth muscle cells; actives raise or lower the signal.

Read-out in assay [6]: Collagen III, COL3A1 (gene 1281)
As to the kind of experiment: BSK_hDFCGF_CollagenIII: BioMAP Diversity Plus: hDFCGF Assay for Collagen III Biomarker Activity (AID 2283056). Conditions: primary human foreskin fibroblasts; actives raise or lower the signal. In a few lines: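 Human foreskin primary fibroblasts were exposed to test chemicals for 24 h, after which collagen III was quantified by ELISA. Activity was fitted bidirectionally against DMSO as negative control and baseline.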

Read-out in assay [7]: Epidermal growth factor receptor (EGFR), EGFR (gene 1956)
As to the kind of experiment: BSK_hDFCGF_EGFR: BioMAP Diversity Plus: hDFCGF Assay for Epidermal growth factor receptor (EGFR) Biomarker Activity (AID 2283057). The conditions noted are these: primary human foreskin fibroblasts; actives raise or lower the signal. The procedure, abridged: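 ELISA readout of EGFR on human dermal fibroblasts (primary foreskin cells), 24 h post-dosing; bidirectional curve fit vs DMSO baseline, gain or loss of signal scored.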

Read-out in assay [8]: Interleukin-8 (IL8), CXCL8 (gene 3576)
As to the kind of experiment: BSK_hDFCGF_IL8: BioMAP Diversity Plus: hDFCGF Assay for Interleukin-8 (IL8) Biomarker Activity (AID 2283058). Conditions: primary human foreskin fibroblasts; actives raise or lower the signal. The procedure, abridged:
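hDFCGF human dermal fibroblasts; 24 h chemical exposure; IL-8 by ELISA; bidirectional curve fit vs DMSO baseline; gain or loss of signal scored.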

Assay [9] is described as follows: BSK_hDFCGF_Proliferation: Cell Proliferation Assessment in the BioMAP Diversity Plus: hDFCGF Assay (AID 2283059).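 Also: curves fitted for both rise and fall of signal versus DMSO baseline.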 The conditions noted are these: primary human foreskin fibroblasts. The procedure, abridged: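 Sub-confluent human foreskin fibroblast cultures receive test chemical […]. Relative cell number is quantified by sulforhodamine B staining (0.1%, after 10% TCA fixation) at 560 nm, with bidirectional fitting referenced to DMSO.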

Read-out in assay [10]: Macrophage colony-stimulating factor (MCSF), CSF1 (gene 1435)
As to the kind of experiment: BSK_hDFCGF_MCSF: BioMAP Diversity Plus: hDFCGF Assay for Macrophage colony-stimulating factor (MCSF) Biomarker Activity (AID 2283060). The conditions noted are these: primary human foreskin fibroblasts; actives raise or lower the signal. In a few lines: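 Human foreskin primary fibroblasts were treated with test chemical for 24 h, and M-CSF was then measured by ELISA. Data were fitted bidirectionally against DMSO as the negative control and activity baseline.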

Assay [11] is described as follows: BSK_hDFCGF_SRB: Viability Assessment in the BioMAP Diversity Plus: hDFCGF Assay (AID 2283061).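 Also: cells exposed to compound for 24 h before the read.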 Conditions: primary human foreskin fibroblasts. The procedure, abridged: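 Human foreskin primary fibroblasts were treated with compound and assessed 24 h after dosing. Total protein was measured by sulforhodamine B staining (0.1% SRB after 10% TCA fixation, 560 nm read) as a cytotoxicity marker, with bidirectional fitting against DMSO baseline.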

Read-out in assay [12]: Monokine induced gamma interferon (MIG), CXCL9 (gene 4283)
Kind of assay: BSK_hDFCGF_MIG: BioMAP Diversity Plus: hDFCGF Assay for Monokine induced gamma interferon (MIG) Biomarker Activity (AID 2283063). Conditions: primary human foreskin fibroblasts; actives raise or lower the signal. In a few lines:
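ELISA read-out of MIG from primary human dermal fibroblasts 24 h post-dosing. Gain or loss of signal fitted bidirectionally, DMSO as baseline.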

Read-out in assay [13]: Vascular cell adhesion molecule 1 (VCAM1), VCAM1 (gene 7412)
Kind of assay: BSK_hDFCGF_VCAM1: BioMAP Diversity Plus: hDFCGF Assay for Vascular cell adhesion molecule 1 (VCAM1) Biomarker Activity (AID 2283065).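 As to AC50: VCAM-1 protein level quantified by ELISA after 24 h chemical exposure.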 Conditions: primary human foreskin fibroblasts; actives raise or lower the signal. In a few lines:
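Primary human foreskin fibroblasts (hDFCGF system) were dosed with chemical and VCAM-1 was measured by ELISA 24 h later. Bidirectional curve fitting used DMSO as negative control and activity baseline.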

Read-out in assay [14]: Plasminogen activator inhibitor-1 (PAI1), SERPINE1 (gene 5054)
As to the kind of experiment: BSK_hDFCGF_PAI1: BioMAP Diversity Plus: hDFCGF Assay for Plasminogen activator inhibitor-1 (PAI1) Biomarker Activity (AID 2283066). Conditions: primary human foreskin fibroblasts; actives raise or lower the signal. In a few lines: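 ELISA readout of PAI-1 from primary human skin fibroblast cultures, 24 h after compound addition. Gain or loss of signal was fitted bidirectionally against DMSO baseline.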

Read-out in assay [15]: Intercellular Adhesion Molecule 1 (ICAM1), ICAM1 (gene 3383)
As to the kind of experiment: BSK_KF3CT_ICAM1: BioMAP Diversity Plus: KF3CT Assay for Intercellular Adhesion Molecule 1 (ICAM1) Biomarker Activity (AID 2283067). The conditions noted are these: primary human keratinocytes with fibroblasts; actives raise or lower the signal. The procedure, abridged:
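Human keratinocyte plus foreskin fibroblast primary co-culture was exposed to chemical for 24 h. ICAM-1 was then quantified by ELISA, and the data were fit bidirectionally against DMSO as the negative control and baseline.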

Read-out in assay [16]: Interferon-gamma inducible Protein 10 (IP10), CXCL10 (gene 3627)
As to the kind of experiment: BSK_KF3CT_IP10: BioMAP Diversity Plus: KF3CT Assay for Interferon-gamma inducible Protein 10 (IP10) Biomarker Activity (AID 2283068). Conditions: primary human keratinocytes with fibroblasts; actives raise or lower the signal. The procedure, abridged:
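ELISA read-out of IP-10 after 24 h chemical dosing of human skin primary co-culture (keratinocytes, foreskin fibroblasts). Gain or loss of signal relative to DMSO, bidirectional curve fit.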

Assay [17] in a line: BSK_KF3CT_SRB: Viability Assessment in the BioMAP Diversity Plus: KF3CT Assay (AID 2283069). The conditions noted are these: primary human keratinocytes with fibroblasts. In a few lines:
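Cytotoxicity was gauged by SRB staining (0.1% SRB, 10% TCA fixation, 560 nm) of parallel cultures at 24 h. The cells were primary human skin keratinocytes co-cultured with fibroblasts, and activity was fitted in both directions against DMSO.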

Read-out in assay [18]: Interleukin-1 alpha (IL1a), IL1A (gene 3552)
As to the kind of experiment: BSK_KF3CT_IL1a: BioMAP Diversity Plus: KF3CT Assay for Interleukin-1 alpha (IL1a) Biomarker Activity (AID 2283070). The conditions noted are these: primary human keratinocytes with fibroblasts; actives raise or lower the signal. In a few lines:
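IL-1a was detected by ELISA 24 h after chemical treatment of a co-culture of human skin keratinocytes and foreskin fibroblasts. Gain or loss of signal was fitted against the DMSO baseline.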

Read-out in assay [19]: TIMP metallopeptidase inhibitor 1 (TIMP1), TIMP1 (gene 7076)
Kind of assay: BSK_hDFCGF_TIMP1: BioMAP Diversity Plus: hDFCGF Assay for TIMP metallopeptidase inhibitor 1 (TIMP1) Biomarker Activity (AID 2283062). The conditions noted are these: primary human foreskin fibroblasts; actives raise or lower the signal. In a few lines: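 Primary human foreskin fibroblasts in the hDFCGF system were dosed with compound for 24 h, then TIMP-1 was measured by ELISA. Activity was fitted bidirectionally relative to DMSO control; parallel SRB staining assessed cytotoxicity.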

Read-out in assay [20]: Matrix Metallopeptidase 1 (MMP1), MMP1 (gene 4312)
As to the kind of experiment: BSK_hDFCGF_MMP1: BioMAP Diversity Plus: hDFCGF Assay for Matrix Metallopeptidase 1 (MMP1) Biomarker Activity (AID 2283064). Conditions: primary human foreskin fibroblasts; actives raise or lower the signal. In a few lines:
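MMP1 levels quantified by ELISA 24 h after dosing human dermal fibroblast cultures, with parallel SRB total-protein staining for overt cytotoxicity. Data fitted in both directions against DMSO baseline.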

Several values for one entry are separate records, joined by “and”; a condition that tells them apart may be missing. Identical values can stand only once. The source holds several records for some structures; these can differ, active in one and inactive in another. Activity calls are given as the source filed them. The calls were made as follows: active = hit-call score of the fitted dose curve at least 0.9, where 1 is the maximum; inactive = score below 0.9.

The term AC50 denotes the concentration giving half of the maximal activity seen.

For the compound `CCCCOC(=O)c1ccccc1C(=O)O`, the outcome in assay [1], in assay [2], in assay [3], in assay [4], in assay [5] and in [6] was inactive. In addition, the outcome in [7], in assay [8], in assay [9], in assay [10], in [11] and in assay [12] was inactive. Further, the outcome in assay [13], in assay [14], in assay [15], in assay [16], in [17] and in [18] was inactive.
In the case of `CN(C)[C@@H]1C(=O)C(C(N)=O)=C(O)[C@@]2(O)C(=O)C3=C(O)c4c(O)cccc4[C@@](C)(O)[C@H]3[C@H](O)[C@@H]12`, the outcome in [1], in assay [2], in assay [3], in [4], in [5] and in assay [6] was inactive. Moreover, the result in assay [7], in [8], in assay [9], in assay [10], in [11] and in assay [12] was inactive. Also, the outcome in [13], in assay [14], in assay [15], in assay [16], in assay [17] and in assay [18] was inactive. The AC50 is 29.9 µM (active) in assay [3]; 19.6 µM (active) and 13.9 µM (active) in [9]; 23.3 µM (active) in assay [10]; 31.6 µM (active) in [12]; 28.6 µM (active) in [13].
Turning to `CC(C)=CC1C(C(=O)OCN2C(=O)C3=C(CCCC3)C2=O)C1(C)C` (stereo not given), the result in assay [1], in assay [2], in assay [4], in [7], in assay [8] and in assay [15] was inactive. Also, the result in assay [16], in assay [17] and in [18] was inactive. The AC50 is 30.1 µM (active) in [3]; 13.6 µM (active) in [5]; 20 µM (active) in assay [6]; 15.5 µM (active) in [9]; 27.6 µM (active) in assay [10]; 30.7 µM (active) in assay [11]. Further, the half-maximal activity concentration (AC50) in assay [12] was 33.5 µM (active); in assay [13], 25.8 µM (active); in assay [14], 30.7 µM (active).
In the case of `COP(=O)(OC)SCn1c(=O)oc2cc(Cl)cnc21`, the AC50 in assay [1] is 5.31 µM (active); in assay [3] it was 13 µM (active); in assay [4] it was 35.5 µM (active); in assay [5], 20 µM (active); in assay [6], 14.7 µM (active); in assay [9], 10.1 µM (active). For the same compound, the AC50 was 10.4 µM (active) in [10]; 13.8 µM (active) in [11]; 12 µM (active) in assay [19]; 19.3 µM (active) in assay [12]; 30.6 µM (active) in assay [20]; 16.3 µM (active) in assay [13]. In addition, the AC50 in assay [14] is 17 µM (active); in assay [15], 18 µM (active); in [16], 16.5 µM (active); in assay [17] it was 14.9 µM (active). In addition, the outcome in [2], in assay [7] and in assay [18] was inactive.
For the compound `C#CCC1=C(C)C(OC(=O)C2C(C=C(C)C)C2(C)C)CC1=O` (stereo not given), the result in [1], in assay [2], in [4], in [5], in [7] and in assay [15] was inactive. The outcome in assay [16] and in [18] was inactive. Moreover, the AC50 in assay [3] is 29.6 µM (active); in assay [6], 29.4 µM (active); in [8], 37.8 µM (active); in assay [9] it was 31.5 µM (active); in assay [10], 29.2 µM (active); in assay [11], 33.3 µM (active). The concentration at half-maximal activity (AC50) was 37 µM (active) in assay [12], 34.8 µM (active) in assay [13], 32 µM (active) in assay [14] and 22.3 µM (active) in assay [17].
On to `CCNc1nc(Cl)nc(NC(C)(C)C#N)n1`, for which the concentration at half-maximal activity (AC50) in assay [1] is 3.97 µM (active); in assay [4], 30.8 µM (active); in assay [9] it was 12.2 µM (active); in assay [14], 10.6 µM (active). The result in assay [2], in assay [3], in assay [5], in [6], in [7] and in assay [10] was inactive. Also, the outcome in assay [11], in assay [19], in assay [12], in assay [20], in assay [13] and in assay [15] was inactive. Moreover, the outcome in [16], in assay [17] and in [18] was inactive.
